HCV inh: blocks hepatitis C virus. Potency, µM (highest dose often 41.8 µM), inactives show at the highest dose activity change, negative = inhibition, hits mostly inhibitors. Huh7.5.1 HCVcc-Cre infection, luciferase reporter, 44 h. hit rate 3.4% among 340,000. AID 651820; further: potency means the concentration at half of the fitted maximal effect; on the % scale 0 is the no-effect control and ±100 the full control effect
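Antiviral activity was scored by luciferase reporter output from cells infected with HCVcc-Cre (~0.5 moi) in presence of compound, 44 h infection period, cells seeded 1,000/well 4 h prior.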
Pf growth 48h: P. falciparum growth inhibition at 48 hours (one generation) | Potency, µM (titrated, usually from 28.7 µM), for the others: at the highest dose activity change, negative = inhibition, usual class: inhibitors | hit rate 5.9% among 310,000 | P. falciparum luciferase growth in erythrocytes, 48 h; further: potency means the concentration at half of the fitted maximal effect; on the % scale 0 is the no-effect control and ±100 the full control effect
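Read-out is firefly luciferase luminescence from an integrated reporter in P. falciparum, so falling signal marks reduced parasite growth. Infected erythrocytes were at 2% hematocrit and 0.1% parasitemia (final) in Albumax-supplemented RPMI 1640.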
Pf growth 96h: P. falciparum growth inhibition at 96 hour, primary screen for plastid delayed-death inhibitors; P. falciparum luciferase reporter growth, 96 h; AID 504834; hit rate 6.9% among 320,000; Potency, µM (highest dose often 28.7 µM), for inactives: at the highest dose activity change, negative = inhibition, actives largely listed as inhibitors; further: potency means the concentration at half of the fitted maximal effect; on the % scale 0 is the no-effect control and ±100 the full control effect
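Infected RBCs, 2% Hct / 0.05% parasitemia final; luciferase-reporter P. falciparum; cpd 96 h, 37 C, 5% CO2; luciferase detection reagent; luminescence.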
CHX counter: counter-screen for Shiga toxin inhibitors: cycloheximide protein synthesis inhibition; hit rate 12% among 300,000; cell reporter, cycloheximide protein synthesis inhibition counterscreen; max response, %; in the data active means max response mostly above about 13%, no sharp cut-off; inactive means mostly below about 14%; further: read at 38.3 µM for the half of the compounds with a filed dose; 0% is about no effect
AMA1 RON2 block: inhibitors of Plasmodium falciparum AMA1-RON2 interaction; hit rate 0.2% among 360,000; AID 720542; Potency, µM (series often up to 58.2 µM), inactives show at the highest dose activity change, negative = inhibition, most hits filed as inhibitors; AlphaScreen AMA1-biotinylated RON2 peptide binding;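 further: potency means the concentration at half of the fitted maximal effect; 0% = vehicle wells and -100% = peptide control; nearly all actives have a fitted effect of over 45% in size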
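AMA1 (3D7) with his tag at 25 nM final met compounds first, then biotinylated RON2 peptide at 25 nM; detection used donor plus acceptor beads, 10 µg/mL apiece, read by AlphaScreen after 30 min at room temperature.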
Shiga toxin inh: inhibitors of Shiga toxin in Vero cells. Vero cells, Shiga toxin protein synthesis inhibition reporter. inhibition, % at 38.7 µM. hit rate 9.2% among 290,000; in the data active means inhibition mostly above about 28%, no sharp cut-off; inactive means mostly below about 43%; further: 0% is about no effect
* marks the source's active call; other numbers are inactive results; ? = inconclusive; nt = no result shown; ! = a repeat was not active; [ ] = remark or other dose. The list is not random: actives were taken first. Their share in the collection is about 21%. Unless noted, the call rests on the fitted dose curve; in most records, active means well fitted curve in the direction sought with a large enough effect; inconclusive means small, poorly fitted or top-dose-only effect, or another doubt; inactive means no such curve, though single readings can be large; an effect the other way counts as inactive or inconclusive.

SMILES	HCV inh	Pf growth 48h	Pf growth 96h	CHX counter	AMA1 RON2 block	Shiga toxin inh
COc1cc(NC(=O)c2ccc(-c3ccc(F)c(F)c3)c3ccoc23)cc(OC)c1OC	nt	nt	nt	nt	5.8%	nt
Cc1ccc(C)c(Cn2c(CN(C)Cc3ccccc3)nc3c2c(=O)n(C)c(=O)n3C)c1	?	nt	13.1µM*	-1.5	1.8%	1.9
CCCc1nn(C)c(C(=O)Nc2ccc(CC)cc2)c1Cl	8.7%	12.1%	5.5%	17.4	-0.3%	35.4*
CCn1c(CN2CCOCC2)nnc1SCC(=O)Nc1cccc(C)c1	10.2%	-6.4%	?	0.8	-11.8%	-1.8
CCN(CC)S(=O)(=O)c1ccc(NC(=O)c2ccc(CN3CCOCC3)cc2)cc1	?	6.57µM*	-14.5%	1.0	-11.8%	5.1
COc1ccc(/C(N)=N/OC(=O)Cc2ccccc2[N+](=O)[O-])cc1	?	7.5%	13.1µM*	30.6*	-3.7%	40.5
COCCn1c(C)cc(C(=O)CSc2nc3ccccc3s2)c1C	10µM*	49.2%	7.0%	80.1*	-20.5%	19.8
C=CCNC(=O)c1ccc2c(c1)N(CC)C(=O)c1ccccc1S2	17.9%	?	0.0%	0.9	-4.7%	-4.3
Cc1ccc(CNC(=O)CN2C(=O)COc3ccc(S(=O)(=O)N4CCCCC4)cc32)o1	-5.1%	6.5%	-15.6%	8.8	-8.5%	10.1
O=C(c1cc(COc2c(F)cccc2F)on1)N1C[C@H]2CC[C@H]1C2	4.3%	78.2%	?	76.2*	0.0%	102.6*
COc1ccc(NC(=O)N2CCCc3ccccc32)c(OC)c1	-6.0%	-8.0%	-47.2%	17.3*	0.5%	43.9
O=C(c1ccco1)N(Cc1ccccc1)c1cccc([N+](=O)[O-])c1	-23.2%	?	6.57µM*	9.7	-6.6%	4.7
S=C(Nc1ccccc1Cl)N(Cc1ccccc1)Cc1cccnc1	12.7%	-20.5%	48.4%	-3.1	-8.2%	20.2
Cc1ccn2cc(-c3cccc(NC(=O)CCC(=O)O)c3)nc2c1	9.7%	90.8%	64.1%	-0.4	-3.0%	4.7
COc1ccc(N2CCN(CC(O)COc3ccc(F)cc3)CC2)cc1 (stereo not drawn)	-16.0%	-25.4%[0.00184 µM]	8.6%	-1.6	-9.4%	-1.0
Cc1ccc(S(=O)(=O)Cc2ccc(C(=O)NCc3cccs3)o2)cc1	-11.0%	nt	3.7µM*	3.0	2.8%	2.3
COC(=O)c1cc2sc(Cl)cc2n1CC(=O)Nc1ccc(OC)c(OC)c1OC	-18.5%	0.415µM*	21.3%	-2.8	35.6%	16.1
Nc1ccc(C(=O)Nc2ccc3nc(-c4cccnc4)[nH]c3c2)cc1	-1.5%	?	56.8%	-0.9	0.8%	-11.8
CCOC(=O)CSc1nc2ccccc2c(=O)n1NC(=O)c1ccccc1	9.8%	346.7%	7.38µM*	37.2*	27.7%	66.4*
COc1ccc(CNc2ncc(-c3ccc(Cl)cc3)n2C)c(OC)c1OC	-15.9%	-25.8%	2.94µM*	-3.4	?	-4.6
O=S(=O)(c1cccc2nsnc12)N1CCCCC1	?	10.5%	8.28µM*	-0.9	0.0%	8.4
CSc1nnc(-c2ccc(S(=O)(=O)N3CCCCC3)cc2)o1	2.9%	-9.3%	-9.7%	11.3	6.7%	-4.9
COc1ccccc1NC(=O)CN1CCN(C(=O)C2CCCO2)CC1 (stereo not drawn)	nt	-5.7%	25.8%	-2.5	5.1%	-5.2
CCCCN(C(=O)c1cccc(S(=O)(=O)N(C)c2ccc(C)cc2)c1)c1c(N)n(CCCC)c(=O)[nH]c1=O	?	0.37µM*	?	nt	-18.1%	nt
O=[N+]([O-])c1ccc2c(c1)nnn2-c1ccccc1	-5.5%	47.3%	?	-2.3	0.1%	22.4
SMILES	HCV inh	Pf growth 48h	Pf growth 96h	CHX counter	AMA1 RON2 block	Shiga toxin inh
CCCN(CCC)C(=O)c1ccc2nc(-c3ccc(OC)c(OC)c3)c(-c3ccc(OC)c(OC)c3)nc2c1	?	7.38µM*	17.0%	-5.6	29.2%	-10.8
CCSc1nnc(NC(=O)c2ccc3c(c2)OCO3)s1	9.8%	161.6%	nt	44.9*	-12.5%	66.6*
Cc1ccc(C(=O)NCN2CCN(c3ccccc3)CC2)cc1	-4.6%	9.1%	17.9%	nt	11.3%	nt
CCOC(=O)C1NN=C(C(=O)c2ccc(C)cc2)C1c1ccc(C)cc1 (stereo not drawn)	4.1%	?	10.4µM*	-1.6	-14.5%	10.4
Cc1ccc(-c2[nH]c3cc(C(=O)NCCCn4ccnc4)ccc3c(=O)c2O)cc1	-2.4%	13.1µM*	?	-3.2	-3.0%	-4.0
Cn1c2ccccc2c2cc(/C=N/NC(=O)c3cc(O)ccc3O)ccc21	10µM*	?	?	11.9*	-28.0%	17.6
Cc1ccc(CNC(=O)C2(S(=O)(=O)c3ccc(C)cc3)CC2)cc1	-7.8%	-0.2%	4.8%	-3.2	1.2%	19.8
Nc1ncnc2c1ncn2[C@@H]1O[C@H](CNC(=O)[C@@H](N)Cc2ccc(C(=O)c3ccccc3)cc2)[C@@H](O)[C@H]1O	nt	nt	nt	nt	3.0%	nt
COc1cccc(NC(=O)N2CCN(c3cccc(C)c3)C(C)C2)c1 (stereo not drawn)	?	-4.4%	2.5%	33.6*	-11.8%	50.3*
O=C(O)c1ccccc1C(=O)N1N=C(c2ccccc2)CC1c1ccccc1O (stereo not drawn)	21.9%	-16.9%	?	52.5*	73.9%	67.3*
CCCCC[C@@H]1C=C(C(=O)O)[C@H](c2cccc(C)c2)N1S(=O)(=O)c1ccc(C)cc1	24.3%[8.37 µM]	nt	nt	nt	8.0%	nt
CCc1cc(=O)oc2cc3occ(C)c3cc12	?	4.5%	20.7%	-2.7	5.9%[2.32 µM]	-3.6
O=C(/C=C/c1ccccc1Cl)NC1CCS(=O)(=O)C1 (stereo not drawn)	-8.0%	14.3%	5.3%	-2.2	3.5%	3.5
Cc1nc(-c2ccc(Cl)cc2)sc1C(=O)O	5.0%	120.5%	0.0%	24.6	-13.0%	91.3*
CCCS(=O)(=O)NC(=O)C1(C)CCCN(C(=O)COc2ccccc2)C1 (stereo not drawn)	nt	nt	nt	nt	0.1%	nt
Cc1cc2oc(=O)c(CC(=O)NCCCN(C)C)c(C)c2c2occ(C(C)(C)C)c12	10µM*	2.62µM*	1.85µM*	-5.5	10.8%	16.5
CCCCNC(=O)c1c(N)[nH]c(C(=O)c2ccccc2)c1-c1ccc(Cl)cc1	nt	nt	nt	nt	2.0%	nt
Cc1cc(NC(=O)c2cccc3ccccc23)cc(C)c1OCC(=O)N1CCOCC1	-22.2%	nt	16.9%	0.9	0.0%	-7.6
